Test results from PubChem BioAssay AID1159580 (chemical genetic matrix, 2015).
Hit rate of the full screen: of about 5,500 compounds, about 2,000 (36%) were called active. Another 18% or so got no clear call; they are omitted. Rule as the data show it: active = normalized growth mostly below about 0.91 (no sharp cut-off); inconclusive = no clear call, values can overlap the other calls; inactive = mostly above about 0.92. The list shows a part of the results.

Test: chemical genetic growth profiling, strain panel (AID 1159580);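 also: tested at 20 µM; growth read once vehicle control cultures reached saturation at 30 °C; 1 = growth at the plate median or of vehicle wells; lower values mean less growth of the strain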
Settings: S. cerevisiae deletion strains, growth OD

Measured: normalized growth

CC(=O)c1ccc2c(c1)N(CCCN(C)C)c1ccccc1S2
inactive: locus YAL021C, strain ccr4, hits give low values 0.962 | locus YAL026C, strain drs2, hits give low values 0.981 | locus YAL030W, strain snc1, hits give low values 1 | locus YBL061C, strain skt5, hits give low values 0.992 | locus YBR009C, strain hhf1, hits give low values 1 | locus YBR023C, strain chs3, hits give low values 1.01 | locus YBR171W, strain sec66, hits give low values 0.988 | locus YBR231C, strain swc5, hits give low values 0.994 | locus YBR279W, strain paf1, hits give low values 0.988 | locus YCL011C, strain gbp2, hits give low values 0.976 | locus YCL016C, strain dcc1, hits give low values 0.995 | locus YCL061C, strain MRC1, hits give low values 0.983 | locus YCL069W, strain vba3, hits give low values 0.988 | locus YCR088W, strain abp1, hits give low values 0.978 | locus YDL005C, strain med2, hits give low values 0.989 | locus YDL040C, strain nat1, hits give low values 0.99 | locus YDR001C, strain nth1, hits give low values 0.983 | locus YDR069C, strain doa4, hits give low values 0.99 | locus YDR137W, strain rgp1, hits give low values 1.09 | locus YDR159W, strain sac3, hits give low values 1.01 | locus YDR195W, strain ref2 1 | locus YDR297W, strain sur2, hits give low values 0.984 | locus YDR334W, strain swr1, hits give low values 0.959 | locus YDR335W, strain msn5, hits give low values 0.968 | locus YDR392W, strain spt3, hits give low values 0.994 | locus YEL003W, strain gim4, hits give low values 0.986 | locus YEL037C, strain rad23, hits give low values 0.939 | locus YEL061C, strain CIN8 (second series), hits give low values 0.984 | locus YER015W, strain faa2, hits give low values 0.98 | locus YER016W, strain bim1, hits give low values 0.989 | locus YER111C, strain swi4, hits give low values 0.994 | locus YER155C, strain BEM2 (second series), hits give low values 0.995 | locus YFR010W, strain ubp6, hits give low values 0.974 | locus YGL167C, strain pmr1, hits give low values 0.987 | locus YGL173C, strain kem1, hits give low values 0.973 | locus YGL227W, strain vid30, hits give low values 0.991 | locus YGL240W, strain doc1, hits give low values 1 | locus YGL253W, strain hxk2, hits give low values 0.993 | locus YHR013C, strain ard1, hits give low values 0.947 | locus YHR027C, strain rpn1, hits give low values 0.986 | locus YHR030C, strain SLT2, hits give low values 0.966 | locus YHR079C, strain IRE1, hits give low values 0.963 | locus YHR142W, strain chs7, hits give low values 0.943 | locus YJL092W, strain hpr5, hits give low values 0.934 | locus YJL095W, strain BCK1 (second series), hits give low values 1 | locus YJL095W, strain BCK1, hits give low values 1 | locus YJL115W, strain asf1, hits give low values 0.974 | locus YJL129C, strain trk1, hits give low values 0.981 | locus YJL154C, strain vps35, hits give low values 0.987 | locus YJL164C, strain tpk1, hits give low values 0.99 | locus YJL166W, strain qcr8, hits give low values 0.997 | locus YJL187C, strain SWE1, hits give low values 0.998 | locus YJR066W, strain TOR1, hits give low values 0.923 | locus YKL160W, strain elf1, hits give low values 0.976 | locus YKR026C, strain gcn3, hits give low values 0.979 | locus YKR091W, strain srl3, hits give low values 0.992 | locus YLL001W, strain dnm1, hits give low values 0.973 | locus YLL026W, hits give low values 0.996 | locus YLL041C, strain sdh2, hits give low values 0.98 | locus YLR027C, strain aat2, hits give low values 0.995 | locus YLR113W, strain HOG1, hits give low values 0.995 | locus YLR221C, strain rsa3, hits give low values 0.979 | locus YLR258W, strain gsy2, hits give low values 0.995 | locus YLR262C, strain YPT6 (second series), hits give low values 1.06 | locus YLR320W, strain mms22, hits give low values 1.01 | locus YLR342W, strain FKS1, hits give low values 0.99 | locus YLR357W, strain rsc2, hits give low values 1.01 | locus YLR370C, strain arc18, hits give low values 0.984 | locus YLR384C, strain iki3, hits give low values 0.987 | locus YML120C, strain ndi1, hits give low values 0.969 | locus YMR058W, strain fet3, hits give low values 0.967 | locus YMR125W, strain sto1, hits give low values 1.02 | locus YMR129W, hits give low values 0.991 | locus YMR205C, strain PFK2, hits give low values 1.02 | locus YMR231W, strain pep5, hits give low values 0.996 | locus YNL071W, strain lat1, hits give low values 0.995 | locus YNL183C, strain NPR1, hits give low values 0.947 | locus YNL209W, strain ssb2, hits give low values 0.99 | locus YNL248C, strain rpa49, hits give low values 0.956 | locus YNL322C, strain KRE1 (second series), hits give low values 0.987 | locus YNR049C, strain mso1, hits give low values 0.989 | locus YOR001W, strain rrp6, hits give low values 0.975 | locus YOR070C, strain gyp1, hits give low values 0.992 | locus YOR080W, strain dia2, hits give low values 0.983 | locus YOR083W, strain WHI5, hits give low values 0.971 | locus YOR106W, strain vam3, hits give low values 0.972 | locus YOR231W, strain MKK1, hits give low values 0.972 | locus YOR265W, strain rbl2, hits give low values 0.995 | locus YOR270C, strain vph1, hits give low values 0.958 | locus YOR290C, strain snf2, hits give low values 1.02 | locus YPL051W, strain arl3, hits give low values 0.994 | locus YPL078C, strain atp4, hits give low values 1 | locus YPL106C, strain sse1, hits give low values 0.973 | locus YPL240C, strain hsp82, hits give low values 0.997 | locus YPL256C, strain CLN2, hits give low values 0.954
